Results filed as inconclusive are left out. Entries that show only a call come without a potency. Unmarked numbers belong to inactive results. Calls of active or inactive are those of the source. Unless noted, calls follow the shape of the dose curve; as a rule, active = well fitted curve in the direction sought with a large enough effect; inconclusive = small, poorly fitted or top-dose-only effect, or another doubt; inactive = no such curve, though single readings can be large; an effect the other way counts as inactive or inconclusive.
Assays:
[1] = qHTS for Inhibitors of Plasmodium falciparum (DD2) proliferation (AID 504314);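 also: parasite DNA measured by SYBR Green fluorescence after red cell lysis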
Summary of the method: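 Normalization used 0.29 uM artemisinin as full inhibition and DMSO as baseline. Parasitized erythrocytes were exposed to compounds for 72 h (37C, 5% CO2), then lysed with saponin/Triton buffer containing SYBR Green I.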

[2] = qHTS for Inhibitors of Plasmodium falciparum (GB4) proliferation (AID 504315); also: nearly all actives have a fitted effect of over 50% in size
Summary of the method: (§1)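 Parasite growth measured as SYBR Green DNA fluorescence (ex 485, em 535 nm) after overnight lysis following 72 h culture at 37 °C, 0.3% parasitemia, 2.5% hematocrit. Values normalized against DMSO and 0.29 uM artemisinin controls, with plate-stack correction.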

[3] = qHTS for Inhibitors of Plasmodium falciparum (HB3) proliferation (AID 504318); also: nearly all actives have a fitted effect of over 60% in size
Summary of the method: as §1

[4] = qHTS for Inhibitors of Plasmodium falciparum (CP250) proliferation (AID 504320)
Summary of the method: as §1

[5] = molecular target: Atrial natriuretic peptide receptor 1 (Homo sapiens) (UniProt P16066); assay: Natriuretic polypeptide receptor (hNpr1) antagonism - Pilot CMLD screen (AID 1347052; calls by dose curve;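 also: cGMP level read as GloSensor luciferase luminescence after agonist stimulation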; also: potency is read from the fitted curve at half-maximal effect)
Chain of Atrial natriuretic peptide receptor 1 (Homo sapiens) (P16066 whole entry, looked up): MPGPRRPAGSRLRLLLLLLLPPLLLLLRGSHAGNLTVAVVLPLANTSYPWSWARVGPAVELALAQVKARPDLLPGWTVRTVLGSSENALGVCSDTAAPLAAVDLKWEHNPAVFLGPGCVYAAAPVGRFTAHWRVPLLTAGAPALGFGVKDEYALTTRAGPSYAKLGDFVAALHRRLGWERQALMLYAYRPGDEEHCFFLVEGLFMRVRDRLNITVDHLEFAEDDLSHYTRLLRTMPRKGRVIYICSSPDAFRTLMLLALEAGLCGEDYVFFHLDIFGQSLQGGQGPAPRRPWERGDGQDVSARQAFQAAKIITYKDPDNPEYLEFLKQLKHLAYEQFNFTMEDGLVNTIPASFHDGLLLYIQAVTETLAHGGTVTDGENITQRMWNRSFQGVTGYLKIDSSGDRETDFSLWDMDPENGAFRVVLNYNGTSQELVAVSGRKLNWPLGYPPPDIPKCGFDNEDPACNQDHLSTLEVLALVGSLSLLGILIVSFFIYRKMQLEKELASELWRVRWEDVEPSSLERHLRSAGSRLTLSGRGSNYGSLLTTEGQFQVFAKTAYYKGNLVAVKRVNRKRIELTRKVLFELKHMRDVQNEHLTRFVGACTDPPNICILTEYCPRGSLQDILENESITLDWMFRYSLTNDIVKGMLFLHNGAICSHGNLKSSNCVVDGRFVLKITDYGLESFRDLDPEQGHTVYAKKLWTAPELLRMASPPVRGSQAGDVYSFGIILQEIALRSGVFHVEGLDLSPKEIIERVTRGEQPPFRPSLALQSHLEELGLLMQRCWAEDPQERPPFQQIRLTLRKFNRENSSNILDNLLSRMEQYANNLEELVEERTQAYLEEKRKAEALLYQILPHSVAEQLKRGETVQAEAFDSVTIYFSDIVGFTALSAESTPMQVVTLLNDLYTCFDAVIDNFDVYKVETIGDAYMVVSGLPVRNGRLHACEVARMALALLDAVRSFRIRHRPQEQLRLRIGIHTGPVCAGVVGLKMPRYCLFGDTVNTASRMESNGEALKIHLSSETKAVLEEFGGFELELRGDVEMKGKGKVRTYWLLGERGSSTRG

| Compound | Potency [1] | Potency [2] | Potency [3] | Potency [4] | Potency [5] | activity, negative = inhibition [1] |
| --- | --- | --- | --- | --- | --- | --- |
| CC1=CC[C@@H](C)O[C@@]2(C1)C(=O)Nc1ccccc12 | inactive | inactive | inactive | inactive | inactive |  |
| CCCCCCN1C(=O)CC[C@@]23C1=NC(C(=O)OC)=C(C(=O)OC)[C@@H]2N(Cc1ccccc1)c1ccccc13 | inactive | inactive | inactive | inactive | inactive |  |
| COC(=O)C1=C(C)N(Cc2ccccc2)C(=O)NC1c1cccc(C(F)(F)F)c1 (stereo not given) | inactive | inactive | inactive | inactive | inactive |  |
| CC(=O)OC[C@H]1O[C@H](CC=NO[C@@H](C)CN2CCCc3nc(C)c(C)cc32)C=C[C@@H]1OC(C)=O | inactive | inactive | inactive | inactive | inactive |  |
| C#CC[C@@]1(C(=O)OC)C=C[C@@H](C)[C@H](c2ccccc2Br)N1C(=O)C(F)(F)F | inactive | inactive | inactive | inactive | inactive |  |
| COc1cccc(CO[C@H]2C=C[C@@H](c3ccccc3)O[C@H]2CO)c1 | inactive | inactive | inactive | inactive | inactive |  |
| O=C(C=Cc1ccccc1)N1CCC[C@H]1CO | inactive | inactive | inactive | inactive | inactive |  |
| C=CC[C@@H]1C=CC(ON=C(C)CCC(=O)OC[C@H]2O[C@H](C#Cc3ccccc3)C=C[C@H]2Oc2ccc(C)cc2)[C@H](CO)O1 (stereo not given in full) | inactive | inactive | inactive | inactive | inactive |  |
| CC(=O)OC[C@H]1O[C@H](c2ccc(C(C)=O)cc2)C=C[C@H]1OC(C)=O | inactive | inactive | inactive | inactive | inactive |  |
| CCN1C(=O)NC(c2cccs2)C(C(C)=O)=C1C (stereo not given) | inactive | inactive | inactive | inactive | inactive |  |
| C[C@@H]1NC(=O)[C@@H](C)COC(=O)[C@H](C)NC(=O)[C@@H](C)COC1=O | inactive | inactive | inactive | inactive | inactive |  |
| CCC(=O)C[C@@H](NC(=O)OC)c1ccc(F)cc1 | inactive | inactive | inactive | inactive | inactive |  |
| CCN(CC)CC(O)CN1CCCCc2nc(C)c(C)cc21 (stereo not given) | inactive | inactive | inactive | inactive | inactive |  |
| CC(C)[C@@H](OCc1ccccc1)[C@H](C)C=NOC[C@@H](C)[C@H](OCc1ccccc1)C(C)C | inactive | inactive | inactive | inactive | inactive |  |
| C=CCN1c2ccccc2[C@]23CCC(=O)N(Cc4ccco4)C2=NC(C(=O)OC)=C(C(=O)OC)[C@H]13 | inactive | inactive | inactive | inactive | inactive |  |
| C=CCN1C(=O)CC[C@@]23C1=NC(C(=O)OC)=C(C(=O)OC)[C@@H]2N(CC=C)c1ccccc13 | inactive | inactive | inactive | inactive | 2370 nM (active) |  |
| C#CCCCON=C1C[C@@H](O)[C@H](O)[C@H]2[C@@H]3C(=O)N(C4CCCCC4)C(=O)[C@@H]3CC[C@@H]12 | inactive | inactive | inactive | inactive | inactive |  |
| CC1=C[C@@H](C)OC2(C1)C(=O)N(CC1CC1)c1cccc(Br)c12 (stereo not given in full) | inactive | inactive | inactive | inactive | inactive |  |
| CCOC(=O)N1C2=NC(C(=O)OC)=C(C(=O)OC)[C@@H]3N(Cc4ccccc4)c4ccccc4[C@]23C[C@H]1C(=O)OC |  | inactive | inactive | inactive | inactive | -1.2% [at 1.12 µM] |
| C=C(C(=O)OCC)C(=O)c1ccccc1 | inactive | inactive | inactive | inactive | inactive |  |
| COC(=O)N[C@@H](c1ccc(Cl)cc1)C(C(C)=O)C(=O)OC (stereo not given in full) | inactive | inactive | inactive | inactive | inactive |  |
| CCN1C(=O)NC(c2ccccc2)C(C(=O)OC)=C1C (stereo not given) | inactive | inactive | inactive | inactive | inactive |  |
| COC(=O)C1(C(=O)OC)C[C@@H]2CON=C2[C@@H]1c1ccccc1 | inactive | inactive | inactive | inactive | inactive |  |
| CC(=O)OC[C@H]1O[C@H](CCON=C(C)CCN2CCCCc3nc(C)c(C)cc32)C=C[C@H]1OC(C)=O | inactive | inactive | inactive | inactive | inactive |  |
| COC(=O)[C@@]1(C=C[C@@H](C)[C@H](OC)c2ccccc2Br)[C@@H]2OCCC[C@@H]21 | inactive | inactive | inactive | inactive | inactive |  |
| CC1(C)O[C@H]2O[C@H]([C@H](O)CON=C3[C@H]4CCn5c(=O)n(-c6ccccc6)c(=O)n5[C@@H]4[C@H](O)[C@@H]4O[C@H]34)[C@H](O)[C@@H]2O1 | inactive | inactive | inactive | inactive | inactive |  |
